Source: PubChem
Rows were chosen to be rich in hits. Some 0.65% of all compounds tested hit in one or more screens of this group.
TcdB inh = inhibitors of Clostridioides difficile toxin B glycohydrolase. TcdB glycohydrolase enzymatic assay, plate reader. inhibition, % at 9.99 µM. 0.24% of 350,000 active. AID 652162; in the data active = inhibition above about 10%
PrP UTR inh = inhibition of PrP 5' UTR reporter expression; cell-based PrP 5' UTR mRNA reporter, plate reader; inhibition, % (concentration not given with the values); 0.35% of 340,000 active; in the data active = inhibition above about 52%; also: 0 = median of the neutral control wells
BH1578 lux ind = induces V. cholerae light production without autoinducers. activation, % at 18.7 µM. 0.16% of 350,000 active. V. cholerae BH1578 lux reporter, luminescence, 6 h; in the data active = activation mostly above about 9.7%, no sharp cut-off
UGM FP inh = Mtb UDP-galactopyranose mutase inhibition; P9WIQ1; AID 504406; inhibition, % at 10 µM; purified UGM, fluorescence polarization probe displacement; 0.06% of 320,000 active; in the data active = inhibition above about 10%, passing the limit was not always enough
Target sequence (P9WIQ1 whole entry, looked up): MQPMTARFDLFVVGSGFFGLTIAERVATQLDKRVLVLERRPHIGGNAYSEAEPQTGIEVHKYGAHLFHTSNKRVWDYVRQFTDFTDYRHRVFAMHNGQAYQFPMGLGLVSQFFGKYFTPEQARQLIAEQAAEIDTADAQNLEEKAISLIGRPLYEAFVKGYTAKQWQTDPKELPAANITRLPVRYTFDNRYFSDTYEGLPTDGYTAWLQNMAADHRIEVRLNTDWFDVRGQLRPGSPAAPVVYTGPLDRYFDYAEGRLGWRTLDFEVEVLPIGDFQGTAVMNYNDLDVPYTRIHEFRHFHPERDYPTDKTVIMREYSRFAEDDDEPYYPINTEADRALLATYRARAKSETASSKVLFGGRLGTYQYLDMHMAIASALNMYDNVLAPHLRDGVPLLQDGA
Y pestis TopoI = Y. pestis Topo-I inhibition via cleavage products; 0.064% of 360,000 active; activity, % at 10 µM; Y. pestis Topo-I cleavage product accumulation, plate reader; AID 504884; in the data active = activity above about 50%, passing the limit was not always enough
PrP UTR cherry = prion 5' UTR mRNA inhibition, cherry-pick retest. 48% of 1,100 active. cell-based prion protein 5' UTR reporter, plate reader. inhibition, % at 2.5 µM. shares compounds with PrP UTR inh. AID 504592; in the data active = inhibition above about 54%
* hit, by the source's call; i = inactive; ? = inconclusive; nt = no result shown.

SMILES | TcdB inh | PrP UTR inh | BH1578 lux ind | UGM FP inh | Y pestis TopoI | PrP UTR cherry
CCN(C[C@H]1[C@H](c2ccccc2)[C@H](CO)N1C(=O)COC)S(C)(=O)=O | 0 | nt | nt | nt | nt | nt
CC=Cc1ccc2n(c1=O)C[C@H]1[C@H](CO)[C@@H](C(=O)NCC)[C@@H]2N1CC1CCOCC1 (mixture of isomers) | 0 | nt | nt | nt | nt | nt
COc1ccc(-[n+]2c(C)cc(/C=C3\Sc4ccccc4N3C)cc2C)cc1 | 10 | 66* | 5 | -7 | -2 | ?
CCCN1[C@@H]2Cn3c(cccc3=O)[C@H]1[C@@H](C(=O)N[C@@H](C)c1ccccc1)[C@@H]2CO | 0 | nt | nt | nt | nt | nt
C[C@H]1CN([C@@H](C)CO)C(=O)c2cc(C#Cc3ccccc3F)cnc2O[C@@H]1CN(C)C(=O)C1CCC1 | 0 | nt | nt | nt | nt | nt
COc1ccc(C2/C(=C(/O)c3ccc(Cl)cc3)C(=O)C(=O)N2CCN2CCOCC2)c(OC)c1 (stereo not given) | nt | 63* | i | -1 | 5 | -9
CN1CCN(c2ccc([N+](=O)[O-])c3no[n+]([O-])c23)CC1 | 1 | 79* | 3 | 2 | -8 | 86*
C=C(C1=CCN(S(=O)C(C)(C)C)[C@@H]1CCO)c1ccccc1 (stereo not given in full) | 1 | 59* | -2 | nt | -3 | -14
CCN(CC)c1ccc(/C=N/n2nnnc2N)c(O)c1 | nt | -42 | 2 | 1 | -1 | nt
CCOC(=O)N1CCC(Nc2c(-c3ccc(C)c(C)c3)c(=O)c2=O)CC1 | nt | 73* | 3 | -1 | 1 | -8
COc1ccc2c3c([nH]c2c1)[C@H](CO)N(C(=O)c1cccnc1)CC31CCN(Cc2ccccc2)CC1 | 1 | nt | nt | nt | nt | nt
CCCOc1ccc(C(=O)C(c2ccccc2)N2CCOCC2)cc1 (stereo not given) | nt | -22 | 3 | 1 | 25 | nt
COc1ccccc1-c1ccc([C@@H]2[C@@H](C#N)N[C@@H]2CO)cc1 | 1 | nt | nt | nt | nt | nt
Cc1cccc(C(=O)O/N=C(\N)c2ccccn2)c1 | 1 | 56* | 0 | 1 | 8 | 75*
CC1CCN(C(=O)/C(=C\c2cccs2)NC(=O)c2ccccc2)CC1 | 1 | 59* | 0 | -2 | 8 | -10
C[C@H](O)C#Cc1ccc2c(c1)O[C@@H](CN(C)Cc1ccccc1)[C@@H](C)CN([C@@H](C)CO)S2(=O)=O | 0 | nt | nt | nt | nt | nt
Cc1csc(NC(=O)c2cn3ccccc3n2)n1 | 1 | 76* | 0 | 2 | 4 | ?
Cc1ccc(S(=O)(=O)N[C@@H]2C=C[C@@H](CC(=O)NCc3ccc(Cl)c(Cl)c3)O[C@H]2CO)cc1 | 0 | nt | nt | nt | nt | nt
CN1[C@@H]2Cn3c(ccc(-c4ccccc4)c3=O)[C@H]1[C@@H](C(=O)Nc1nccs1)[C@@H]2CO | 0 | nt | nt | nt | nt | nt
COCc1nnc(NS(=O)(=O)c2ccc(OC)cc2)s1 | 2 | 62* | i | nt | 4 | -22
C[C@H](CO)N1C[C@H](C)[C@@H](CN(C)C(=O)Nc2ccccc2)Oc2c(NC(=O)c3ccncc3)cccc2C1=O | -2 | 62* | i | 4 | -4 | -25
CN1C(=O)c2cc(NC(=O)NC3CCCC3)ccc2OC[C@H]2O[C@H](CC(=O)O)CC[C@H]21 | 1 | nt | nt | nt | nt | nt
CCOC(=O)C1=CN(Cc2cccc(I)c2)S(=O)(=O)N(C)C1C (stereo not given) | 0 | 90* | -1 | nt | 29 | -11
CN(C)C(=O)c1ccc(-c2ccc([C@@H]3[C@@H](CO)N(C(=O)C4CCOCC4)[C@H]3C#N)cc2)cc1 | -2 | nt | nt | nt | nt | nt
CN1CCc2c(sc(NC(=O)c3ccc([N+](=O)[O-])o3)c2C(N)=O)C1 | 2 | 91* | 0 | 3 | -7 | 97*
SMILES | TcdB inh | PrP UTR inh | BH1578 lux ind | UGM FP inh | Y pestis TopoI | PrP UTR cherry
O=c1oc2ccccc2c2c1cnc1ccccc12 | 1 | 64* | -2 | nt | -2 | -11
O=C(C[C@@H]1CC[C@H]2[C@@H](COC[C@H](O)CN2S(=O)(=O)c2cccc(Cl)c2)O1)Nc1ccc(-c2ccccc2)cc1 | 0 | nt | nt | nt | nt | nt
CC(C)c1nnc(NC(=O)c2ccc3c(c2)OCO3)s1 | 1 | 54* | 2 | 1 | 0 | ?
COc1ccc2cc3c(N)nn(C(=O)c4ccccc4Cl)c3nc2c1 | 1 | 58* | -1 | 1 | 12 | 47
O=C(/C=C/c1ccccc1)Nc1cc(NC(=O)/C=C/c2ccccc2)cc(C(=O)O)c1 | 0 | -14 | 0 | 7 | -8 | nt
CCCNC(=O)C[C@H]1C[C@H]2c3cc(NC(=O)CC4CC4)ccc3O[C@H]2[C@@H](CO)O1 | 1 | nt | nt | nt | nt | nt
COc1ccc(CC(=O)Oc2ccccc2C)cc1 | 1 | 58* | 0 | 2 | 6 | -12
Cc1ccc(S(=O)(=O)Nc2ccc3c(c2)C(=O)N([C@@H](C)CO)C[C@@H](C)[C@H](CN(C)S(=O)(=O)c2cccs2)O3)cc1 | 0 | nt | nt | nt | nt | nt
CCC(=O)N1CC(=O)N2[C@@H](CO)[C@@H](c3ccc(C#CC(C)C)cc3)[C@@H]2C1 | 1 | nt | nt | nt | nt | nt
CCN(C[C@H]1N[C@@](Cc2ccccc2)(C(=O)OC)[C@H]2C(=O)N(Cc3ccccc3)C(=O)[C@@H]12)S(=O)(=O)c1ccc(C(F)(F)F)cc1 | 0 | 86* | 1 | nt | 23 | -13
CCN(CC)C(=O)CSc1nc2ccccc2c(=O)n1CCC(=O)N1CCN(c2ccccc2)CC1 | 1 | 56* | i | 0 | 0 | 1
CC(=O)N1CC(=O)N2[C@H](C1)[C@H](c1ccc(C#CC(C)C)cc1)[C@@H]2CO | 0 | nt | nt | nt | nt | nt
CNC(=O)C[C@H]1CC[C@@H]2[C@@H](COc3ccc(NC(=O)Nc4ccc(C)cc4)cc3C(=O)N2C)O1 | 4 | nt | nt | nt | nt | nt
CS(=O)(=O)N(CC(=O)NCCSc1ccccn1)c1ccc(F)cc1 | 0 | 52* | -2 | 0 | -2 | 4
Cc1cc(C=C2C(=O)c3ccccc3C2=O)c(C)n1-c1cccc(C(=O)O)c1 | 2 | -10 | i | 4 | -4 | nt
